Source: PubChem BioAssay (EPA / NIEHS)
Activity calls are given as the source filed them. How the source made its calls: active means hit-call score of the fitted dose curve at least 0.9, where 1 is the maximum; inactive means score below 0.9.

Assay: ATG_CRE_CIS: Attagene CIS-FACTORIAL HepG2 Assay for human cAMP Responsive Element (CRE) binding protein 3 (AID 2282926)
Conditions: HepG2 CRE cis-reporter, Attagene multiplexed mRNA; actives raise or lower the signal
Experimental: ATG_CIS is a cell-based, multiplexed-readout assay that uses HepG2, a human liver cell line, with measurements taken at 24 hours after chemical dosing in a 24-well plate.ATG_CRE_CIS is one of 52 assay component(s) measured or calculated from the ATG_CIS assay. It is designed to make measurements of mRNA induction, a form of inducible reporter, as detected with fluorescence intensity signals by Reverse transcription polymerase chain reaction (RT-PCR) and Capillary electrophoresis technology.Data from the assay component ATG_CRE_CIS was analyzed into 1 assay endpoint. This assay endpoint, ATG_CRE_CIS, was analyzed with bidirectional fitting relative to DMSO as the negative control and baseline of activity. Using a type of inducible reporter, measures of mRNA for gain or loss-of-signal activity can be used to understand the reporter gene at the transcription factor-level as they relate to the gene CREB3. Furthermore, this assay endpoint can be referred to as a primary readout, because this assay has produced multiple assay endpoints where this one serves a reporter gene function. To generalize the intended target to other relatable targets, this assay endpoint is annotated to the dna binding intended target family, where the subfamily is basic leucine zipper.
Human liver HepG2 cells are transiently transfected with multiple reporter transcription units (MRTUs) in 6-well plates using FuGene 6 reagent (Roche; 3 ml FuGene/1 mg DNA). The MRTU constructs are regulated by a cis-regulating element (promoter). […] A major difference between the CIS and TRANS system is that in CIS activities of endogenous TFs are measured, whereas the TRANS assay evaluates changes in activities of exogenous, chimeric NR-Gal4 proteins. […] At the end of 24 hour incubation, total RNA was isolated using TriZol reagent (Invitrogen). The isolated RNA is then reverse-transcribed using oligo(dT) primer and Mo-MLV reverse transcriptase (Invitrogen) with DNAse I (Ambion) treatment for 30 min. The one-tenth of the produced cDNA was amplified by PCR using Taq DNA polymerase (Invitrogen) and two reporter sequence-specific primers. The PCR products were fluorescently labeled by primer extension with 6-arboxyfluorescein (6-FAM) 5'-labeled reporter sequence-specific primer (2 min at 95 C, 20 s at 68 C and 10 min at 72 C) and these products were digested with 5U of HpaI (New England Biolabs) for 2h at 37 C. The fragments were purified using Qiaquick PCR columns (Qiagen), analyzed on an ABI 3130xL genetic analyzer (Applied Biosystems) with peak positions identified by using a set of X-rhodamine (ROX)-labeled MapMarker1000 molecular weight standards (BioVentures). The raw capillary electrophoresis data was processed using Attagraph software (Attagene).

outcome, inactive:
Clc1cccc(Cl)n1, Cc1ccc2sc3cccc(C)c3c2c1, COC(=O)OC, CC1CC(OC(=O)c2ccccc2O)CC(C)(C)C1 (stereo not given), COC(C)CCO (stereo not given), CCCCNC(=O)NS(=O)(=O)c1ccc(C)cc1, Cc1ccc2n[nH]nc2c1, CC(c1cc2ccccc2s1)N(O)C(N)=O (stereo not given), COc1ccc(O)cc1, O=C1NC(=O)c2ccccc21, O=C[C@@H](O)[C@H](O)[C@H](O)CO, CCCC(=O)c1cc(O)c(O)cc1O, CC(C)(COC(=O)c1ccccc1)COC(=O)c1ccccc1, CCC(C)(O)CCC=C(C)C (stereo not given), Cc1c(N(C)C)c(=O)n(-c2ccccc2)n1C, CCCCCCCCCCCCCCCCCC(=O)OCC(CC)CCCC (stereo not given), CC1CCC(C(C)(C)O)CC1 (stereo not given), Fc1c(F)c(F)c(Br)c(F)c1F, CC(=O)/C=C/C1=C(C)CCCC1(C)C, COC(=O)C1=C(C)NC(C)=C(C(=O)OCCN(C)Cc2ccccc2)C1c1cccc([N+](=O)[O-])c1 (stereo not given), CC1(C)CCC(C)(C)c2cc(C(=O)Nc3ccc(C(=O)O)cc3)ccc21, COc1ccc(Nc2ccccc2)c(C)c1, CN(C)c1ccc(O)c2c1C[C@H]1C[C@H]3[C@H](N(C)C)C(=O)C(C(N)=O)=C(O)[C@@]3(O)C(=O)C1=C2O, OC1OC[C@@H](O)[C@H](O)[C@H]1O (stereo not given in full), C[C@]12CC[C@H]3[C@@H](CCC4=CC(=O)CC[C@@]43C)[C@@H]1CC[C@@H]2C(=O)CO, O=C(O)c1ccc(C(=O)O)cc1, CC(CC(C)(C)C)CC(C)(C)CC(C)(C)C (stereo not given), CC(C)c1ccc(C(C)C)cc1, BrC1CCC(Br)C(Br)CCC(Br)C(Br)CCC1Br (stereo not given), CC(=O)OCCOC(C)=O, CCCCCCCCCCCCCOS(=O)(=O)O, CCOc1ccccc1OCC, FC1(F)C(F)(F)C(F)(F)C2(F)C(F)(C1(F)F)C(F)(F)C(F)(F)C1(F)C(F)(F)C(F)(F)C(F)(F)C(F)(F)C12F (stereo not given), Cc1ccccc1C=O, CC(=O)c1c(C)cc(C(C)(C)C)cc1C, CCCCNC(=O)NS(=O)(=O)c1ccc(N)cc1, CCCCCC(CO)CCC (stereo not given), OCCOCCOCCOCCO, Nc1cc(Cl)c(O)c(Cl)c1, NCCNCCN
